# Source: PubChem BioAssay AID1508601 (ICCB-Longwood Screening Facility, Harvard Medical School, 2020)
# Hit rate of the full screen: of about 5,700 compounds, about 85 (1%) were called active. No stated cut-off is given here; in the data, active means p53-positive nuclei above about 36% (passing the limit was not always enough); inactive means the rest. The entries come from a sample that favours actives as a whole.
# Experiments:
# [1] = p53 stabilisation in HPV-positive human cells, imaging, p53-positive nuclei imaging, 24 h, 48 h (AID 1508601); settings: 24/48 h
# [2] = target: Cellular tumor antigen p53 (Homo sapiens) (UniProt P04637); experiment: as above; settings: 24/48 h, stronger effect = higher value
# Chain of Cellular tumor antigen p53 (Homo sapiens) (P04637 whole entry, looked up): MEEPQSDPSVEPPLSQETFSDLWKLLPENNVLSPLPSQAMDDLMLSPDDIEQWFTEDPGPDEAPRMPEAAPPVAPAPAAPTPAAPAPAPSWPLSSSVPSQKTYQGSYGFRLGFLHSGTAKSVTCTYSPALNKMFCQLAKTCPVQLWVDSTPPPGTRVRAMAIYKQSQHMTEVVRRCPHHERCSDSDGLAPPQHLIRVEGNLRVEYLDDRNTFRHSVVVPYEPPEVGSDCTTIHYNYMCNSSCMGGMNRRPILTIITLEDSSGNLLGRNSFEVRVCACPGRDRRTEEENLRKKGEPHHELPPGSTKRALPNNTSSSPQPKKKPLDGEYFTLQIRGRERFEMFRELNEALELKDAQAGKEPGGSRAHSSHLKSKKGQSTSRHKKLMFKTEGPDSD
# [3] = measured here: cell number at 24 h, Library stock concentration: 3.33 mM
# [4] = measured here: cell number at 48 h, Library stock concentration: 3.33 mM
# [5] = Library stock concentration: 3.33 mM
# [6] = measured here: p53 positive nuclei at 24 h, Library stock concentration: 3.33 mM
# [7] = measured here: cell number at 24 h, concentration not given here
# [8] = measured here: cell number at 48 h, concentration not given here
# [9] = measured here: p53 positive nuclei at 24 h, concentration not given here
# [10] = measured here: cell number at 24 h, Library stock concentration: 10 mM
# [11] = measured here: cell number at 48 h, Library stock concentration: 10 mM
# [12] = Library stock concentration: 10 mM
# [13] = measured here: p53 positive nuclei at 24 h, Library stock concentration: 10 mM
structure (smiles),measurement,setting,value
O=C(O)c1ccccc1,"nuclei count, normalised",[1]; [3],99.7%
same,"nuclei count, normalised",[1]; [4],99.1%
same,"p53-positive nuclei, normalised",[2]; [5],-0.166% (inactive)
same,"p53-positive nuclei, normalised",[2]; [6],-0.28%
O=C(O)CCNC(=O)c1ccccc1,"nuclei count, normalised",[1]; [3],113%
same,"nuclei count, normalised",[1]; [7],110%
same,"nuclei count, normalised",[1]; [4],105%
same,"nuclei count, normalised",[1]; [8],110%
same,"p53-positive nuclei, normalised",[2]; [5],0.0364% (inactive)
same,"p53-positive nuclei, normalised",[2]; concentration not given here,0.0211% (inactive)
same,"p53-positive nuclei, normalised",[2]; [6],-0.327%
same,"p53-positive nuclei, normalised",[2]; [9],-0.211%
CCCCCC(=O)/C=C/[C@H]1[C@H](O)CC(=O)[C@@H]1CCCCCCC(=O)O,"nuclei count, normalised",[1]; [7],107%
same,"nuclei count, normalised",[1]; [8],107%
same,"p53-positive nuclei, normalised",[2]; concentration not given here,-0.0323% (inactive)
same,"p53-positive nuclei, normalised",[2]; [9],-0.0183%
CCCCCNC(=O)N1CCC2(CC1)Nc1ccccc1N(CC1CC1)C2=O,"nuclei count, normalised",[1]; [7],105%
same,"nuclei count, normalised",[1]; [8],110%
same,"p53-positive nuclei, normalised",[2]; concentration not given here,-0.23% (inactive)
same,"p53-positive nuclei, normalised",[2]; [9],-0.154%
COc1ccc(N2C(=O)C(=Cc3ccc([N+](=O)[O-])s3)SC2=S)cc1,"nuclei count, normalised","[1]; measured here: cell number at 24 h, Library stock concentration: 500 nM",117%
same,"nuclei count, normalised","[1]; measured here: cell number at 24 h, Library stock concentration: 1.5 uM",113%
same,"nuclei count, normalised","[1]; measured here: cell number at 24 h, Library stock concentration: 4.6 uM",108%
same,"nuclei count, normalised","[1]; measured here: cell number at 24 h, Library stock concentration: 13.7 uM",110%
same,"nuclei count, normalised","[1]; measured here: cell number at 24 h, Library stock concentration: 41 uM",105%
same,"nuclei count, normalised","[1]; measured here: cell number at 24 h, Library stock concentration: 123 uM",88.7%
same,"nuclei count, normalised","[1]; measured here: cell number at 24 h, Library stock concentration: 370 uM",69.2%
same,"nuclei count, normalised","[1]; measured here: cell number at 24 h, Library stock concentration: 1.111 mM",62.1%
same,"nuclei count, normalised","[1]; measured here: cell number at 24 h, Library stock concentration: 3.333 mM",48.5%
same,"nuclei count, normalised",[1]; [10],37.6%
same,"nuclei count, normalised","[1]; measured here: cell number at 48 h, Library stock concentration: 500 nM",110%
same,"nuclei count, normalised","[1]; measured here: cell number at 48 h, Library stock concentration: 1.5 uM",106%
same,"nuclei count, normalised","[1]; measured here: cell number at 48 h, Library stock concentration: 4.6 uM",107%
same,"nuclei count, normalised","[1]; measured here: cell number at 48 h, Library stock concentration: 13.7 uM",104%
same,"nuclei count, normalised","[1]; measured here: cell number at 48 h, Library stock concentration: 41 uM",108%
same,"nuclei count, normalised","[1]; measured here: cell number at 48 h, Library stock concentration: 123 uM",87.8%
same,"nuclei count, normalised","[1]; measured here: cell number at 48 h, Library stock concentration: 370 uM",59.1%
same,"nuclei count, normalised","[1]; measured here: cell number at 48 h, Library stock concentration: 1.111 mM",49.4%
same,"nuclei count, normalised","[1]; measured here: cell number at 48 h, Library stock concentration: 3.333 mM",31.9%
same,"nuclei count, normalised",[1]; [11],24.4%
same,"p53-positive nuclei, normalised",[2]; Library stock concentration: 500 nM,0.221% (inactive)
same,"p53-positive nuclei, normalised",[2]; Library stock concentration: 1.5 uM,0.0846% (inactive)
same,"p53-positive nuclei, normalised",[2]; Library stock concentration: 4.6 uM,0.192% (inactive)
same,"p53-positive nuclei, normalised",[2]; Library stock concentration: 13.7 uM,-0.0302% (inactive)
same,"p53-positive nuclei, normalised",[2]; Library stock concentration: 41 uM,0.353% (inactive)
same,"p53-positive nuclei, normalised",[2]; Library stock concentration: 123 uM,5.11% (inactive)
same,"p53-positive nuclei, normalised",[2]; Library stock concentration: 370 uM,28.8% (inactive)
same,"p53-positive nuclei, normalised",[2]; Library stock concentration: 1.111 mM,38.4% (inactive)
same,"p53-positive nuclei, normalised",[2]; Library stock concentration: 3.333 mM,79.8% (active)
same,"p53-positive nuclei, normalised",[2]; [12],117% (active)
same,"p53-positive nuclei, normalised","[2]; measured here: p53 positive nuclei at 24 h, Library stock concentration: 500 nM",-0.0612%
same,"p53-positive nuclei, normalised","[2]; measured here: p53 positive nuclei at 24 h, Library stock concentration: 1.5 uM",0.0572%
same,"p53-positive nuclei, normalised","[2]; measured here: p53 positive nuclei at 24 h, Library stock concentration: 4.6 uM",0.0046%
same,"p53-positive nuclei, normalised","[2]; measured here: p53 positive nuclei at 24 h, Library stock concentration: 13.7 uM",0.00591%
same,"p53-positive nuclei, normalised","[2]; measured here: p53 positive nuclei at 24 h, Library stock concentration: 41 uM",0.0741%
same,"p53-positive nuclei, normalised","[2]; measured here: p53 positive nuclei at 24 h, Library stock concentration: 123 uM",5.3%
same,"p53-positive nuclei, normalised","[2]; measured here: p53 positive nuclei at 24 h, Library stock concentration: 370 uM",28.7%
same,"p53-positive nuclei, normalised","[2]; measured here: p53 positive nuclei at 24 h, Library stock concentration: 1.111 mM",41.6%
same,"p53-positive nuclei, normalised","[2]; measured here: p53 positive nuclei at 24 h, Library stock concentration: 3.333 mM",85.9%
same,"p53-positive nuclei, normalised",[2]; [13],121%
O=C(O)c1ccc(C=C2SC(=S)N(c3cccc(C(F)(F)F)c3)C2=O)cc1,"nuclei count, normalised",[1]; [3],76.4%
same,"nuclei count, normalised",[1]; [4],78.4%
same,"p53-positive nuclei, normalised",[2]; [5],-0.0579% (inactive)
same,"p53-positive nuclei, normalised",[2]; [6],-0.316%
C/C=C/C(=O)O[C@H](COCCCCCCCCCCCCCCCC)COP(=O)([O-])OCC[N+](C)(C)C,"nuclei count, normalised",[1]; [7],91.3%
same,"nuclei count, normalised",[1]; [8],103%
same,"p53-positive nuclei, normalised",[2]; concentration not given here,-0.0567% (inactive)
same,"p53-positive nuclei, normalised",[2]; [9],0.0947%
CCCCCCCCCCCCCCCCCC(=O)OCC,"nuclei count, normalised",[1]; [7],111%
same,"nuclei count, normalised",[1]; [8],110%
same,"p53-positive nuclei, normalised",[2]; concentration not given here,-0.0271% (inactive)
same,"p53-positive nuclei, normalised",[2]; [9],-0.00774%
N=c1ccn2c(n1)OC1C(O)C(CO)OC12 (configuration not stated),"nuclei count, normalised",[1]; [3],61.4%
same,"nuclei count, normalised",[1]; [4],51.8%
same,"p53-positive nuclei, normalised",[2]; [5],0.1% (inactive)
same,"p53-positive nuclei, normalised",[2]; [6],-0.25%
Nc1cccc(OCc2ccccc2)c1,"nuclei count, normalised","[1]; measured here: cell number at 24 h, Library stock concentration: 46 uM",111%
same,"nuclei count, normalised","[1]; measured here: cell number at 24 h, Library stock concentration: 278 uM",109%
same,"nuclei count, normalised","[1]; measured here: cell number at 24 h, Library stock concentration: 1.67 mM",109%
same,"nuclei count, normalised",[1]; [10],99%
same,"nuclei count, normalised","[1]; measured here: cell number at 48 h, Library stock concentration: 46 uM",106%
same,"nuclei count, normalised","[1]; measured here: cell number at 48 h, Library stock concentration: 278 uM",111%
same,"nuclei count, normalised","[1]; measured here: cell number at 48 h, Library stock concentration: 1.67 mM",109%
same,"nuclei count, normalised",[1]; [11],103%
same,"p53-positive nuclei, normalised",[2]; Library stock concentration: 46 uM,-0.0623% (inactive)
same,"p53-positive nuclei, normalised",[2]; Library stock concentration: 278 uM,-0.108% (inactive)
same,"p53-positive nuclei, normalised",[2]; Library stock concentration: 1.67 mM,0.151% (inactive)
same,"p53-positive nuclei, normalised",[2]; [12],0.0982% (inactive)
same,"p53-positive nuclei, normalised","[2]; measured here: p53 positive nuclei at 24 h, Library stock concentration: 46 uM",-0.0998%
same,"p53-positive nuclei, normalised","[2]; measured here: p53 positive nuclei at 24 h, Library stock concentration: 278 uM",-0.155%
same,"p53-positive nuclei, normalised","[2]; measured here: p53 positive nuclei at 24 h, Library stock concentration: 1.67 mM",0.0148%
same,"p53-positive nuclei, normalised",[2]; [13],-0.152%
